Active and inactive are the calls of the source. Unless noted, no rule for the calls is given here.
How the values were obtained:
[1] = compound effects on lung adenocarcinoma cell viability – A549, calcein-AM fluorescence, 48 h, basal, profiling panel (AID 1162); details: higher = more signal; also: test concentration not given here
[2] = compound effects on differentiated 3T3-L1 adipocyte viability – cell-based, 3T3-L1 adipocytes, calcein-AM fluorescence, 48 h, basal, profiling panel (AID 1163); details: 3T3-L1 adipocytes viability, higher = more signal; also: test concentration not given here
[3] = compound effects on hepatocellular carcinoma cell viability – HepG2, calcein-AM fluorescence, 48 h, basal, profiling panel (AID 1164); details: higher = more signal; also: test concentration not given here
[4] = compound effects on multiple myeloma cell viability – MM1S, calcein-AM fluorescence, 48 h, basal, profiling panel (AID 1165); details: higher = more signal;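 also: viability of MM1S multiple myeloma cells under basal unstimulated conditions; test concentration not given here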
[5] = calcein-AM signal in unstimulated myeloma cells – cell-based, calcein-AM fluorescence, 48 h, PK04 Diversity Set, profiling panel (AID 1166); details: RPMI8226 myeloma viability, higher = more signal;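 also: cells grown under basal conditions without added stimulus; test concentration not given here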
[6] = JC-1 mitochondrial signal, unstimulated HepG2 cells – cell-based, JC-1 fluorescence, 24 h, 100 nL compound, profiling panel (AID 1167); details: HepG2 mitochondrial potential, higher = more signal; also: test concentration not given here
[7] = JC-1 mitochondrial signal, unstimulated adipocytes – cell-based, JC-1 fluorescence, 3T3-L1 adipocytes, 24 h, 100 nL compound, profiling panel (AID 1168); details: JC-1 mitochondrial fluorescence, higher = more signal, called active from +8 up or from −8 down; also: test concentration not given here
[8] = JC-1 mitochondrial signal, unstimulated myeloma cells – cell-based, JC-1 fluorescence, RPMI8226, 24 h, 100 nL compound, profiling panel (AID 1169); details: JC-1 mitochondrial potential fluorescence, higher = more signal; also: test concentration not given here
[9] = JC-1 mitochondrial signal, unstimulated MM1S myeloma – cell-based, JC-1 fluorescence, 24 h, 100 nL compound, profiling panel (AID 1170); details: MM1S mitochondrial potential, higher = more signal; also: test concentration not given here
[10] = resazurin metabolic signal in A549 cells – cell-based, resazurin fluorescence, 24 h, PK04 Diversity Set, profiling panel (AID 1171); details: A549 viability, higher = more signal, called active from +8 up or from −8 down; also: test concentration not given here
[11] = resazurin metabolic signal in HepG2 cells – cell-based, resazurin fluorescence, 24 h, PK04 Diversity Set, profiling panel (AID 1172); details: HepG2 viability, higher = more signal; also: test concentration not given here
[12] = budding yeast growth changes without added modifier – OD600, strain BY4716, 24 h, basal condition, primary screen (AID 1173); details: S. cerevisiae BY4716 growth, OD600, 24 h; higher = more signal, called active from +8 up or from −8 down
[13] = viability profiling in MM1S myeloma cells – cell-based, resazurin fluorescence, basal, 24 h, PK04 Diversity Set, profiling panel (AID 1174); details: higher = more signal, called active from +8 up or from −8 down; also: test concentration not given here
[14] = target: Dihydroorotate dehydrogenase (quinone), mitochondrial (Plasmodium falciparum (isolate 3D7)) (UniProt Q08210); experiment: inhibition of P. falciparum DHODH – biochemical, C-terminal His tag, absorbance 600 nm, primary screen (AID 1175); details: PfDHODH enzyme, DCIP absorbance 600 nm; higher = more signal, called active from +8 up or from −8 down;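 also: recombinant parasite enzyme with a five histidine tag at its C terminus; test concentration not given here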
[15] = inhibition of PAO1 biofilm formation – strain PAO1, LB-PBS medium, absorbance 600 nm, primary screen (AID 1176); also: test concentration not given here; details: P. aeruginosa PAO1 growth/biofilm, A600, 12 h; higher = more signal
[16] = growth modulation of vineyard yeast isolate – strain RM11-1a, OD600, basal, 24 h, primary screen (AID 1177);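 also: cultures grown under basal conditions with no added stressor; test concentration not given here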; details: S. cerevisiae RM11-1a growth, OD600, 24 h; higher = more signal, called active from +8 up or from −8 down
[17] = growth of efflux-deficient E. coli DRC39 – strain DRC39, OD650, 24 h, E. coli filamentation inducers, primary screen (AID 1178);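 also: growth measured as culture turbidity by optical density at 650 nm; test concentration not given here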; details: E. coli DRC39 acrAB, higher = more signal, called active from +8 up or from −8 down
[18] = growth of efflux-deficient E. coli DRC39 – strain DRC39, OD650, 48 h, E. coli filamentation inducers, primary screen (AID 1179);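 also: screen aims at cell division blockers that make cells filament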; details: E. coli DRC39 delta-acrAB growth, higher = more signal, called active from +8 up or from −8 down
[19] = viability profiling in RPMI8226 myeloma cells – cell-based, resazurin fluorescence, basal, 24 h, PK04 Diversity Set, profiling panel (AID 1180); details: higher = more signal;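 also: RPMI8826 multiple myeloma cell line at 5000 cells per well; test concentration not given here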
[20] = target: E3 ubiquitin-protein ligase XIAP (Homo sapiens) (UniProt P98170); experiment: small molecules binding XIAP protein – biophysical, small-molecule microarray, fluorescence 635 nm, primary screen (AID 1181); details: higher = more signal;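 also: score merges 667 nm emission and signal to noise over triplicate slides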
Chain of E3 ubiquitin-protein ligase XIAP (Homo sapiens) (P98170 whole entry, looked up): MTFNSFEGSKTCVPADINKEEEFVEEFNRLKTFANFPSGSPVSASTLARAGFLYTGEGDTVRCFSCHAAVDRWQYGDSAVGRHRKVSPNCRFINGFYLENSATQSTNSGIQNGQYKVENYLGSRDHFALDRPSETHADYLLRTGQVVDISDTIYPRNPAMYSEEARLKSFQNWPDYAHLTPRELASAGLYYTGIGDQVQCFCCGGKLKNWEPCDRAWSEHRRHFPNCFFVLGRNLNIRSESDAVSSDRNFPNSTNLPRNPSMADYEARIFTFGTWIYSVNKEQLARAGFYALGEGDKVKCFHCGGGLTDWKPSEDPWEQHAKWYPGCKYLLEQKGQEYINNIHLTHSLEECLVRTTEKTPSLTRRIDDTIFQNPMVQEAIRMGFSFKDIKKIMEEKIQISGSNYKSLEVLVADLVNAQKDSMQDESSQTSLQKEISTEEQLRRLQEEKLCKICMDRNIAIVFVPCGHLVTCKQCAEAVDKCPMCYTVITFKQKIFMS

Chain of Dihydroorotate dehydrogenase (quinone), mitochondrial (Plasmodium falciparum (isolate 3D7)) (Q08210 whole entry, looked up): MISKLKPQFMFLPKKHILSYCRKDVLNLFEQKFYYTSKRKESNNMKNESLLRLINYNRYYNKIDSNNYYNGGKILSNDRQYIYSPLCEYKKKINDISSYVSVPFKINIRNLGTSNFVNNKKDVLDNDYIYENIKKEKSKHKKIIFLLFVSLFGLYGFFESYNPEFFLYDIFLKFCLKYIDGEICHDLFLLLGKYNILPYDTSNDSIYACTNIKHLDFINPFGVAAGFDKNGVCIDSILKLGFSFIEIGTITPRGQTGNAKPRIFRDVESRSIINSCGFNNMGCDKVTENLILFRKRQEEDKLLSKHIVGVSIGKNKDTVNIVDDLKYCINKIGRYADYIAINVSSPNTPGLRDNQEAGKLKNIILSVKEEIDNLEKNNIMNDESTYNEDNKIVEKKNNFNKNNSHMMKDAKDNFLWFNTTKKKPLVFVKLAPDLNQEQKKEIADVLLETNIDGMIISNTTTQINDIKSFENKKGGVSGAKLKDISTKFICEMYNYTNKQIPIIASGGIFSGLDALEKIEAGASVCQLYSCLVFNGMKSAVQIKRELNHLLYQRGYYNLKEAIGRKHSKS

SMILES	z-score [1]	z-score [2]	z-score [3]	z-score [4]	z-score [5]	z-score [6]	z-score [7]	z-score [8]	z-score [9]	z-score [10]	z-score [11]	z-score [12]	z-score [13]	composite z-score [14]	z-score [15]	z-score [16]	z-score [17]	z-score [18]	z-score [19]	composite z-score [20]
O=C1C2C=CC(C(O)c3cccc(O)c3)N(Nc3ccccc3)C2C(=O)N1c1ccccc1 (stereo not given)	-0.671	-0.096	-1.22	-0.109	-0.444	-2.04	0.166 (inactive)	-0.0193	-1.37	-0.224 (inactive)	-0.491	-0.774 (inactive)	-1.05 (inactive)	-0.791 (inactive)	0.67 (inactive)	0.196 (inactive)	-0.0671 (inactive)	0.0995 (inactive)	-0.985	-0.0806
COc1ccc(C(O)C2C=CC3C(=O)N(c4ccccc4)C(=O)C3N2Nc2ccc(C(C)C)cc2)c2ccccc12 (stereo not given)	0.181	-0.946	0.301	-0.419	0.129	-0.783	0.0228 (inactive)	-0.293	-0.154	-0.64 (inactive)	-2.57	-1.62 (inactive)	-0.871 (inactive)	0.183 (inactive)	1.8 (inactive)	0.427 (inactive)	0.0571 (inactive)	0.313 (inactive)	-0.208	0.349
C[C@]1(C(=O)O)c2ccccc2C(=O)N(Cc2ccc(OC(F)(F)F)cc2)[C@H]1c1ccc(CO)cc1	0.0055	0.755	-0.167	-0.24	-1.48	0.248	-1.18 (inactive)	-0.0611	0.057	0.244 (inactive)	0.0448	-0.847 (inactive)	0.0944 (inactive)	-0.295 (inactive)	0.0993 (inactive)	-0.475 (inactive)	0.248 (inactive)	-0.0775 (inactive)	0.441	0.265
O=C1O[C@H](c2ccccc2)[C@H](c2ccccc2)N2[C@H]1[C@@H](C(=O)O)[C@]1(C(=O)Nc3ccc(C#CC4(O)CCCCCC4)cc31)[C@H]2c1ccc(O)cc1	-0.167	0.685	-0.714	-0.217	0.265	-0.482	-0.559 (inactive)	-0.0905	-0.705	0.976 (inactive)	0.934	-1.83 (inactive)	1.36 (inactive)	-3.2 (inactive)	0.734 (inactive)	-0.692 (inactive)	0.451 (inactive)	-0.679 (inactive)	-0.0544	-0.248
C=CCNC(=O)[C@@H]1[C@H]2C(=O)O[C@H](c3ccccc3)[C@H](c3ccccc3)N2[C@H](c2ccc(O)cc2)[C@@]12C(=O)Nc1ccc(C#CCC(C(=O)OC)C(=O)OC)cc12	-0.399	-0.937	-0.6	-3.31	-4.52	-1.76	-0.271 (inactive)	-1.25	-2.23	-0.395 (inactive)	-0.0043	1.12 (inactive)	-6.93 (inactive)	-6.73 (inactive)	1.54 (inactive)	1.4 (inactive)	-0.0975 (inactive)	-0.112 (inactive)	-5.23	-0.274
C=CCNC(=O)[C@H]1[C@@H]2C(=O)O[C@@H](c3ccccc3)[C@@H](c3ccccc3)N2[C@@H](c2ccc(O)cc2)[C@]12C(=O)N(C(=O)OCCOC)c1ccc(C#CCC(C(=O)OC)C(=O)OC)cc12	1.1	-0.206	-0.615	-2.93	-4.49	-1.26	0.448 (inactive)	-1.34	-1.83	0.979 (inactive)	0.238	1.34 (inactive)	-1.25 (inactive)	0.638 (inactive)	2.17 (inactive)	2.19 (inactive)	0.216 (inactive)	0.136 (inactive)	-4.72	-0.0251
CC(C)CNC(=O)[C@@]1(C)c2ccccc2C(=O)N(Cc2cc(C(F)(F)F)cc(C(F)(F)F)c2)[C@H]1c1ccc(CO)cc1	0.18	-0.698	1.2	-0.236	0.208	2.16	0.103 (inactive)	0.465	-0.939	-0.428 (inactive)	-0.402	0.145 (inactive)	-0.47 (inactive)	0.24 (inactive)	-0.0933 (inactive)	-0.46 (inactive)	0.162 (inactive)	0.644 (inactive)	0.364	-0.206
CC(C)c1ccc(NN2C(C(O)Cc3ccccc3)C=CC3C(=O)N(c4ccccc4)C(=O)C32)cc1 (stereo not given)	-0.989	-0.482	0.526	-1.06	-0.434	-2	-0.864 (inactive)	0.411	1.51	-0.63 (inactive)	-1.93	-1.02 (inactive)	-1 (inactive)	-0.335 (inactive)	0.683 (inactive)	0.269 (inactive)	-1.12 (inactive)	-1.07 (inactive)	-0.807	0.0989
COCCOC(=O)N1C(=O)[C@@]2(c3ccccc31)[C@H](c1ccc(OCCO)cc1)N1[C@H](c3ccccc3)[C@H](c3ccccc3)OC(=O)[C@H]1[C@@H]2C(=O)N1CCCCCCC1	0.246	0.0203	0.0373	-2.74	-0.846	-0.0288	-3.41 (inactive)	-0.345	-0.899	0.0556 (inactive)	1.11	0.492 (inactive)	0.441 (inactive)	0.132 (inactive)	1.84 (inactive)	2 (inactive)	-0.965 (inactive)	-0.618 (inactive)	1.04	2.64
C=C[C@@H](C)[C@H](O)c1ccc(OCCO)cc1	0.283	0.154	-0.0484	0.0554	-0.289	1.2	0.0591 (inactive)	0.948	-0.612	-0.0272 (inactive)	0.0075	-0.731 (inactive)	0.088 (inactive)	-0.445 (inactive)	0.0852 (inactive)	0.164 (inactive)	1.02 (inactive)	0.856 (inactive)	-0.127	-0.184
O=C1C2C=CC(C(O)c3cc(C(F)(F)F)cc(C(F)(F)F)c3)N(Nc3ccccc3F)C2C(=O)N1c1ccccc1 (stereo not given)	-1.28	-0.599	-3.36	-3.6	-4.08	-3.93	0.0394 (inactive)	-1.11	-0.964	-0.648 (inactive)	-2.18	-1.47 (inactive)	-1.09 (inactive)	-0.232 (inactive)	1.11 (inactive)	0.332 (inactive)	-2.31 (inactive)	-0.711 (inactive)	-3.04	0.0264
COc1cc(NN2C(C(O)c3ccccc3)C=CC3C(=O)N(C)C(=O)C32)cc(OC)c1OC (stereo not given)	-0.209	0.68	-0.131	-1.34	-0.589	-0.944	0.215 (inactive)	-0.413	-1.54	-1.52 (inactive)	-2.2	0.758 (inactive)	-1.23 (inactive)	-2.04 (inactive)	0.574 (inactive)	-0.0472 (inactive)	-0.466 (inactive)	-0.882 (inactive)	-1.32	0.0024
CC(=O)NCCCC[C@@H]1NC(=O)[C@@H]2C[C@H](C(=O)NCCCCCCN)[C@H](c3cccc(OCCO)c3)N2C1=O	-0.182	0.691	0.268	0.213	-0.413	-1.26	-0.0165 (inactive)	0.648	0.0193	-0.358 (inactive)	-0.55	-0.652 (inactive)	-0.152 (inactive)	0.23 (inactive)	-0.0617 (inactive)	-0.158 (inactive)	-0.0095 (inactive)	0.211 (inactive)	-0.257	0.0896
O=c1cccc(-c2ccc(F)cc2)o1	-0.562	0.616	-0.606	-0.0871	-0.913	0.0366	0.5 (inactive)	0.036	-0.0644	-0.0964 (inactive)	0.0278	-0.576 (inactive)	0.306 (inactive)	-0.555 (inactive)	-0.088 (inactive)	0.18 (inactive)	-0.561 (inactive)	-0.165 (inactive)	-0.739	-0.167
Cc1ccc(C(C)CC(O)C2C=CC3C(=O)N(c4ccccc4)C(=O)C3N2Nc2ccc(C#N)cc2)o1 (stereo not given)	0.491	-0.0968	0.459	-3.7	-0.355	0.175	-0.155 (inactive)	-1.05	-1.2	-1.17 (inactive)	-0.793	-17.1 (active)	-3.76 (inactive)	-1.79 (inactive)	0.0616 (inactive)	-20.8 (active)	0.431 (inactive)	1.14 (inactive)	-5.62	0.0204
COc1cccc(/C=C(\C#N)C(=O)Nc2c(C)n(C)n(-c3ccccc3)c2=O)c1	2.14	1.12	1.01	-0.485	0.101	0.778	0.159 (inactive)	0.505	-0.535	-0.589 (inactive)	0.665	-1.81 (inactive)	-1.82 (inactive)	-1.14 (inactive)	0.792 (inactive)	-0.6 (inactive)	0.575 (inactive)	1.15 (inactive)	0.191	0.0775
C=CC1c2cc(O)c(OC)cc2CCN1Cc1ccc([N+](=O)[O-])o1 (stereo not given)	0.654	-0.187	-0.143	-0.429	0.413	-0.22	0.362 (inactive)	-0.0931	0.877	0.0283 (inactive)	-0.362	0.193 (inactive)	0.336 (inactive)	0.294 (inactive)	-1.03 (inactive)	1.11 (inactive)	0.148 (inactive)	-0.217 (inactive)	0.685	0.188
COCCOC(=O)N1C(=O)[C@@]2(c3cc(C#CC4=CCCCC4)ccc31)[C@H](C(=O)N1CCCCCCC1)[C@H]1C(=O)O[C@H](c3ccccc3)[C@H](c3ccccc3)N1[C@@H]2c1ccc(OCCO)cc1	0.382	1.74	-0.214	-0.774	-0.779	0.225	-3.07 (inactive)	-0.674	-1.14	-0.223 (inactive)	0.111	-0.145 (inactive)	-0.341 (inactive)	-1.9 (inactive)	2.26 (inactive)	1.16 (inactive)	-0.427 (inactive)	-0.311 (inactive)	0.169	0.144

Reference: PubChem BioAssay
